Records with an inconclusive call do not appear. A call without a number means that no potency is given here. Values without a mark were called inactive. Active and inactive are the calls of the source. Calls come from the whole dose curve; as a rule, active = well fitted cell-killing curve with a large enough effect; inconclusive = small, poorly fitted or top-dose-only effect, or effect the other way; inactive = no such curve, though single readings can be large or run the other way.
Potency is the fitted concentration of half-maximal effect.

This assay in a line: Viability qHTS for spleen associated tyrosine kinase inhibitor (SYKi) drug resistant MV4-11 cells (AID 1963824). Note: nearly all actives have a fitted effect of over 35% in size. The settings on record: SYKi-resistant MV4-11 viability, CellTiter-Glo, 72 h; series mostly up to 45 µM. A digest of the protocol:
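SYK inhibitor-resistant MV4-11 AML cells, 500 per well, added to predispensed compounds and incubated 72 hr at 37 C, 5% CO2. Viability measured by CellTiter-Glo luminescence after 10 min at room temperature.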
Consider `O=C(OC1CN2CCC1CC2)N1CCc2ccccc2C1c1ccccc1` (stereo not given), for which the Potency was 18.4 µM (active).

Turning to `NC(=O)c1cccc2[nH]c(-c3ccc(C4CCCN4)cc3F)nc12` (stereo not given), the Potency is 16.4 µM (active).

On to `Cc1ncc([N+](=O)[O-])n1CC(O)CN1CCOCC1` (stereo not given), for which the Potency result is “inactive”.

As to `NC(=O)NS(=O)(=O)c1ccc(Cl)cc1`, the Potency entry is “inactive”.

Take `Cc1cc(Nc2cc(C)c(C#N)c(NC(C)CCCC(C)(C)O)n2)n[nH]1` (stereo not given): the Potency is 0.411 µM (active).

Regarding `CCC(CC)C(=O)OC12C(OC(=O)C(C)C)C(C)C3(O)C(C=C(CO)CC4(O)C(=O)C(C)=CC43)C1C2(C)C` (stereo not given), the Potency is 0.01 µM (active).

Take `CC(C)(O)c1ccc2c(c1)C(O)C[C@H]1[C@](C)(C(=O)O)CCC[C@]21C` (stereo not given in full): the Potency result is “inactive”.

In the case of `C[C@@H]1C[C@H](O)/C=C/[C@H](O)[C@@H](O)CC(=O)O1`, the Potency entry was “inactive”.

For the compound `C=C1CC2[C@@]3(C)C=CC(=O)C(C)(C)C3=C(O)C(=O)[C@@]2(C)C2(C(=O)OC)C(=O)C(C)OC(=O)[C@@]12C` (stereo not given in full), the Potency was 10 µM (active).

Consider `CC(O)CO[C@@H]1O[C@H](CO)[C@@H](O)[C@H](O)[C@H]1O` (stereo not given in full), for which the Potency entry is “inactive”.

For `CC(C)(C)n1nc(Cc2cccc3ccccc23)c2c(N)ncnc21`, the Potency is 13 µM (active).

On to `COc1cc(-c2cccc(O)c2)cc2c1OCO2`, for which the Potency entry is “inactive”.

As for `C[C@H]1CC[C@@H]2N(C1)C[C@@H]1[C@H]([C@@H](O)[C@H](O)[C@]3(O)[C@H]1C[C@@]14OC5(O)[C@@H](C[C@@H](O)[C@@H]31)[C@]4(C)CC[C@@H]5O)[C@]2(C)O`, the Potency entry is “inactive”.

Take `CC1(O)CC(O)C2(O)C=COC(O[C@@H]3O[C@H](CO)[C@@H](O)[C@H](O)[C@H]3O)C12` (stereo not given in full): the Potency entry was “inactive”.

Turning to `Cc1coc2c1CC1OC1(C)CCC1OC1(C)C2` (stereo not given), the Potency entry is “inactive”.

In the case of `C[C@@H]1CC[C@]2(C(=O)O)CC[C@]3(C)C(=CCC4[C@@]5(C)C[C@@H](O)[C@@H](O)C(C)(C)C5CC[C@]43C)C2[C@]1(C)O` (stereo not given in full), the Potency is 3.55 µM (active).

As for `CC1(C)CCC(C)(C)c2cc([C@@H](O)C(=O)Nc3ccc(C(=O)O)cc3F)ccc21`, the Potency is 5.17 µM (active).

In the case of `CCC(C)(NC(=O)C(CCC(N)=O)NC(=O)C1CC(O)CN1C(=O)C(C)(C)NC(=O)C(C)(C)NC(=O)C(CC(C)C)NC(=O)CNC(=O)C(NC(=O)C(C)(C)NC(=O)C(C)(C)NC(=O)C(C)(C)NC(=O)C(Cc1ccccc1)NC(C)=O)C(C)C)C(=O)N1CC(O)CC1C(=O)NC(C)(C)C(=O)NC(CO)Cc1ccccc1` (stereo not given), the Potency is 0.616 µM (active).

On to `O=C(/C=C/c1ccc(O)cc1)N[C@@H](Cc1ccc(O)cc1)C(=O)O`, for which the Potency result was “inactive”.

Consider `NCCCC[C@H](NC(=O)[C@@H]1Cc2ccccc2CN1C(=O)CCC(=O)c1ccccc1)C(=O)NCC(c1ccccc1)c1ccccc1`, for which the Potency was 13 µM (active).

Consider `COC(=O)/C=C/c1ccc(O[C@@H]2O[C@H](CO)[C@@H](O)[C@H](O)[C@H]2O)cc1`, for which the Potency result was “inactive”.

Turning to `CC(=O)O[C@@]1(C)[C@@H]2CC(=C(C)C)C(=O)C[C@@]2(C)CC[C@H]1OC(=O)C1(C)OC1C` (stereo not given in full), the Potency result was “inactive”.

Consider `CC1(CO)CCCC2(C)C1C(OC(=O)c1ccccc1)C=C1C(=O)OCC12O` (stereo not given), for which the Potency is 1.61 µM (active).

For `COc1cccc(-c2cn(-c3ccc(CCN4CCC(O)CC4)cc3)c3ncnc(N)c23)c1`, the Potency is 2.31 µM (active).

In the case of `CC1=CC(=O)C(C(C)C)=C/C1=N/OC(=O)c1ccccc1C`, the Potency was 4.61 µM (active).

On to `O=C(/C=C/c1c(C(=O)O)[nH]c2cc(Cl)cc(Cl)c12)Nc1ccccc1`, for which the Potency result was “inactive”.

Turning to `C[C@@H]1O[C@@H](O[C@H]2[C@@H]3C=CO[C@@H](O[C@@H]4O[C@H](CO)[C@@H](O)[C@H](O)[C@H]4O)[C@@H]3[C@@]3(CO)O[C@@H]23)[C@H](O)[C@H](OC(=O)/C=C/c2ccc(O)cc2)[C@H]1OC(=O)/C=C/c1ccc(O)cc1`, the Potency entry is “inactive”.

With `COC1=CC(=O)CC(C)C12Oc1cc(OC)cc(O)c1C2=O` (stereo not given), the Potency entry is “inactive”.

For the compound `C=C1C(=O)O[C@@H]2C[C@@]3(C)C[C@@H](O)C[C@H](C)C3=C[C@H]12`, the Potency is 3.66 µM (active).

For the compound `C/C1=C\CC(C)(C)/C=C/C/C(C(=O)O)=C/CC1`, the Potency was 23.1 µM (active).

With `COC(=O)C1=CO[C@@H](O[C@@H]2O[C@H](CO)[C@@H](O)[C@H](O)[C@H]2O)[C@H]2[C@@H]1C=C[C@@]21C=C([C@H](C)O)C(=O)O1`, the Potency entry is “inactive”.

Regarding `Cc1cc(C)nc(SCC(=O)Nc2ncc(Cc3cccc4ccccc34)s2)n1`, the Potency was 10.3 µM (active).

Consider `C/C=C(\C)C(=O)OC[C@H]1O[C@@H](O[C@H]2[C@@H](O[C@H]3O[C@H](CO)[C@@H](O)[C@H](O)[C@H]3O[C@@H]3O[C@H](CO)[C@@H](O)[C@H](O)[C@H]3O)O[C@H](COC(=O)/C(C)=C/C)[C@@H](O)[C@@H]2O)[C@H](O)[C@@H](O)[C@@H]1O`, for which the viability, % of control was 79.8% [at 9.25 µM].

As for `CC/C=C/C=C/C1(C)OC(CC(CO)OC)=CC1=O` (stereo not given), the Potency is 23.1 µM (active).

Regarding `CC(=O)OC1C(O)C(C)(O)C(/C=C/C(=O)O)C2(C)CCCC(C)(C)C12` (stereo not given), the Potency result is “inactive”.

For `CC1=CC2=C(C)C(=O)[C@](C)(O)[C@H](O)C2=CO1`, the Potency entry is “inactive”.

Regarding `COc1cc(CCc2ccccc2)c(C(=O)O)c2c1CC(C(C)(C)O)O2` (stereo not given), the Potency is 2.27 µM (active).

Regarding `CC1(C)CC[C@]2(C(=O)O[C@@H]3O[C@H](CO)[C@@H](O)[C@H](O)[C@H]3O)CC[C@]3(C)C(=CCC4[C@@]5(C)C[C@@H](O)[C@H](O)[C@@](C)(CO)C5CC[C@]43C)C2C1` (stereo not given in full), the Potency result was “inactive”.

As for `C=C1C[C@H](O)[C@@H](O)[C@@]2(C)C1[C@@H](O)[C@H]1OC(=O)C3[C@@H](C)[C@@H](O)[C@H](O)C2[C@]31C` (stereo not given in full), the Potency result was “inactive”.

With `COc1cc(C)c(C(=O)Oc2cc(C)c(C(=O)Oc3cc(C)c(C(=O)NC(C)C(=O)O)c(O)c3)c(O[C@@H]3O[C@H](CO)[C@@H](O)[C@H](O)[C@H]3OC(C)=O)c2)c(OC)c1` (stereo not given in full), the Potency entry was “inactive”.

The values above are taken from PubChem BioAssay (NCATS).
